Results on 14 compounds are retold here after PubChem BioAssay.

For test [1], the system named is PRMT1 (protein arginine N-methyltransferase 1). The test is described as follows: small molecules binding arginine methyltransferase PRMT1 – biochemical, small-molecule microarray, 635 nm fluorescence, primary screen (AID 1088).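 Further: binding of Prmt1 protein to compounds spotted on small-molecule microarray slides.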 The conditions noted are these: higher = more signal.
Test [2] can be described thus: growth effects on S. cerevisiae YJM789 – YJM789 clinical isolate, OD600, 24 h, basal, primary screen (AID 1089).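 Further: growth of clinical yeast isolate S. cerevisiae YJM 789 seeded 1000 cells per well; test concentration not given here.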 The conditions noted are these: higher = more signal, called active from +8 up or from −8 down.
The nature of test [3]: S. pombe growth modifiers, basal conditions – strain 972, OD600, 24 h, no modulator, primary screen (AID 1090).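 Further: basal condition with compound alone and no growth modifier present; test concentration not given here.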 The conditions noted are these: S. pombe 972 growth, higher = more signal, called active from +8 up or from −8 down.
The nature of test [4]: budding yeast growth modifiers under rapamycin – strain BY4716, OD600, 96 h, primary screen (AID 1091). Further: test concentration not given here. The conditions noted are these: S. cerevisiae BY4716 + rapamycin, higher = more signal, called active from +8 up or from −8 down.
For test [5], the target named is Torsin-1A-interacting protein 2 (Homo sapiens) (UniProt Q8NFQ8). The test is described as follows: small molecules binding lysate-expressed LULL1 – cell lysate, human LULL1 lysate, 635/667 nm fluorescence, primary screen (AID 1092).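 Further: probe is lysate of COS7 cells overexpressing human LULL1; score merges per-feature 667 nm fluorescence with signal-to-noise.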 The conditions noted are these: small-molecule microarray, hLULL1 lysate binding, 635 nm fluorescence; higher = more signal.
The nature of test [6]: optical density change of DRC41 E. coli – strain DRC41, OD650, 24 h, E. coli filamentation project, primary screen (AID 1093).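 Further: MC1000 strain lacking acrAB efflux and sulA so SOS filamentation is blocked; test concentration not given here.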 The conditions noted are these: E. coli DRC41 growth, higher = more signal, called active from +8 up or from −8 down.
The nature of test [7]: probe aLefty2 binding to arrayed compounds – biochemical, biotinylated probe, 635/667 nm fluorescence, primary screen (AID 1094).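 Further: score merges spot fluorescence near 667 nm with spot signal-to-noise ratio.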 The conditions noted are these: small-molecule microarray, higher = more signal.
Test [8] has as its system Noggin (protein binding on small-molecule microarray). The test is described as follows: small molecules binding Noggin protein – biochemical, 635/667 nm fluorescence, primary screen (AID 1095).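 Further: score merges 667 nm feature fluorescence with signal to noise over triplicate slides.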 The conditions noted are these: 635 nm fluorescence, higher = more signal.
Test [9] deals with Neurogenic locus notch homolog protein 3 (Homo sapiens) (UniProt Q9UM47). As to the kind of experiment: small molecules binding NOTCH3 protein – biochemical, 635/667 nm fluorescence, primary screen (AID 1096). The conditions noted are these: small-molecule microarray, 635 nm fluorescence, higher = more signal.
The nature of test [10]: probe aEGFR binding to arrayed compounds – biochemical, biotinylated probe, 635/667 nm fluorescence, primary screen (AID 1097).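 Further: probe is a biotinylated anti-EGFR antibody binding compounds printed on slides; score combines fluorescence near 667 nm and signal to noise of each spot.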 The conditions noted are these: small-molecule microarray, higher = more signal.

Calls of active or inactive are those of the source.

Sequence of Torsin-1A-interacting protein 2 (Homo sapiens) (Q8NFQ8 whole entry, looked up): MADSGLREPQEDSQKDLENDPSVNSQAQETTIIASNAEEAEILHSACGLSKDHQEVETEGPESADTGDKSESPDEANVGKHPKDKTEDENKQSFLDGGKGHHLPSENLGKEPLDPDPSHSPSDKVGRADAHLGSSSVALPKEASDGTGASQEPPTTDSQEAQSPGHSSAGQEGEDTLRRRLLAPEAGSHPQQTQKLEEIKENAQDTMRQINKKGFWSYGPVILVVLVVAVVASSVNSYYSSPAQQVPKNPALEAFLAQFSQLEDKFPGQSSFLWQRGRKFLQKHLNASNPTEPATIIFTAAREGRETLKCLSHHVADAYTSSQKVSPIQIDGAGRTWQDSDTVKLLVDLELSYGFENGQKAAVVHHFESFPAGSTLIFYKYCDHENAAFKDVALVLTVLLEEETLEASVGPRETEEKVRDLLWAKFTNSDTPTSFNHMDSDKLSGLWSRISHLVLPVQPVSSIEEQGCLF
Sequence of Neurogenic locus notch homolog protein 3 (Homo sapiens) (Q9UM47 whole entry, looked up): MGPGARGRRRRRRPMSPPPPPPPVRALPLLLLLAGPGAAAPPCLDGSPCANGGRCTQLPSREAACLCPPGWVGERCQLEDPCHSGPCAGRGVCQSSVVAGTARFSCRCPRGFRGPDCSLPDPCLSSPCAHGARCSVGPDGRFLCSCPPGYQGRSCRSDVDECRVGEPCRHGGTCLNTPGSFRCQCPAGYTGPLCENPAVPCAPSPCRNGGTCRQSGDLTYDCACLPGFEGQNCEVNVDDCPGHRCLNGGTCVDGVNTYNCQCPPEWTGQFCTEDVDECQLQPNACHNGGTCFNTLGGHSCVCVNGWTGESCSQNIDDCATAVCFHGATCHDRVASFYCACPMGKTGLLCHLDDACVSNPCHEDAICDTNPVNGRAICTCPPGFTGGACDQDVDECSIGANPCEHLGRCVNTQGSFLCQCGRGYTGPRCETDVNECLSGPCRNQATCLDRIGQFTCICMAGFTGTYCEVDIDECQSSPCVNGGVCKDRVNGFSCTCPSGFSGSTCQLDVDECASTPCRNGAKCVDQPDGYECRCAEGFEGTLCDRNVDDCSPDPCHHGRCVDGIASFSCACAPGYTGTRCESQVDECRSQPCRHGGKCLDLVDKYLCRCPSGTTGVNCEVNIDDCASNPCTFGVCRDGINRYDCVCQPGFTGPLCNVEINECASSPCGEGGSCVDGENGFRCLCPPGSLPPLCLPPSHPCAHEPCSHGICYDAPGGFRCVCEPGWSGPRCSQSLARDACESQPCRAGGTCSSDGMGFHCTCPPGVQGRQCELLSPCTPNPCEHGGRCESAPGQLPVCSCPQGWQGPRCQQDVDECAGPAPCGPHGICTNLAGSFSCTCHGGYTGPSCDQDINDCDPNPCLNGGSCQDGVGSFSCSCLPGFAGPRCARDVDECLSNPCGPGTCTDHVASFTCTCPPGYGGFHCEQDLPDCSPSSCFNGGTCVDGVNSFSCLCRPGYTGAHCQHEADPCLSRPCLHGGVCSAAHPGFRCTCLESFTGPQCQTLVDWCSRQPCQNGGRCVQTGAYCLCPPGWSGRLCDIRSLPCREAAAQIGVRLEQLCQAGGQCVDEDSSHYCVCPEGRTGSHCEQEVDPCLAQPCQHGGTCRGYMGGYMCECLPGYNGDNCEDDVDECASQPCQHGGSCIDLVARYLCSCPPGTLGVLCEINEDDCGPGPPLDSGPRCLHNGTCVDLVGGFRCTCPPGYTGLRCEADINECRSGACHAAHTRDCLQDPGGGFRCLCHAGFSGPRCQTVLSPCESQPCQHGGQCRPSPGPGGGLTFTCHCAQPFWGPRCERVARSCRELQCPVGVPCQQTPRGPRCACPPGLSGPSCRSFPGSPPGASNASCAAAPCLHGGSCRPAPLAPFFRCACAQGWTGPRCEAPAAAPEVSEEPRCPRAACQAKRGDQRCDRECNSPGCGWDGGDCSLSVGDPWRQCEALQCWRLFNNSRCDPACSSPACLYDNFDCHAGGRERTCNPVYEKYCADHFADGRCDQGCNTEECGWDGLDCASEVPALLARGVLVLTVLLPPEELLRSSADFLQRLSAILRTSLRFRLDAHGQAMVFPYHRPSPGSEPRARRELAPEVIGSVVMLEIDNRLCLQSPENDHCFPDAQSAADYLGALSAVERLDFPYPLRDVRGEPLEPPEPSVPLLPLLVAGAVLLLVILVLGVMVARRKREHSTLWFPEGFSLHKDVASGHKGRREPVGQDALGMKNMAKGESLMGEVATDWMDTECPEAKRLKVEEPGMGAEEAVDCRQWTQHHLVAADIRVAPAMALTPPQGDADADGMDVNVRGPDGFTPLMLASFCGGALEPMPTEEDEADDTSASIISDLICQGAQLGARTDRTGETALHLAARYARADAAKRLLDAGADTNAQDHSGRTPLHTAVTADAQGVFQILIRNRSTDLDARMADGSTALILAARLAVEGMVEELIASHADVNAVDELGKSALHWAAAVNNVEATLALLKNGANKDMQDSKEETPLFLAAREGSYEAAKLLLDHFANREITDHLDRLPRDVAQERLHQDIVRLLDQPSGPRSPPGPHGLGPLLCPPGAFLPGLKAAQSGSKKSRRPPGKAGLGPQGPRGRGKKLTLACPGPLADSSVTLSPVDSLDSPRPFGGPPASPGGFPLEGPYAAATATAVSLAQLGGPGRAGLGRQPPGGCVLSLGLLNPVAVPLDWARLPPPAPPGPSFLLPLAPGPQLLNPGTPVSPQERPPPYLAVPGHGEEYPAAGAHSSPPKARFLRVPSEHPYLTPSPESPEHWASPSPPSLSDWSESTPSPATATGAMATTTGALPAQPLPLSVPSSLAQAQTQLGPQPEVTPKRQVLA

For the compound `CN1C(=O)C2C=CC(C(O)c3ccc(I)cc3)N(N(c3ccccc3)c3ccccc3)C2C1=O` (stereo not given), the composite z-score in [1] was 0.364; in test [5], 0.155; in [7], 0.17; in test [8], -0.569; in test [9], -0.239; in [10], -0.0903. The z-score in test [2] was 0.413 (inactive); in [3], 1.38 (inactive); in test [4] it was 1.45 (inactive); in test [6] it was -1.07 (inactive).

Turning to `O=C1O[C@H](c2ccccc2)[C@H](c2ccccc2)N2[C@H]1[C@@H](C(=O)Nc1nc3ccccc3s1)[C@]1(C(=O)Nc3ccccc31)[C@H]2c1ccccc1OCCO`, the composite z-score in test [1] is 1.5; in test [5], 3.09; in test [7], 0.229; in test [8], 0.712; in test [9], 0.595; in [10], -0.0828. In addition, the z-score is 1.91 (inactive) in test [2], 2.2 (inactive) in test [3], 3.94 (inactive) in test [4] and 0.732 (inactive) in test [6].

On to `Cc1ccc(S(=O)(=O)N2[C@@H](c3ccccc3)C(C(=O)O)=C[C@H]2C(C)(C)C)cc1`, for which the composite z-score is 1.55 in test [1]; 2.88 in test [5]; 0.152 in test [7]; 0.126 in test [8]; 1.08 in [9]; 0.131 in test [10]. Besides, the z-score was -0.601 (inactive) in test [2], -0.273 (inactive) in [3], -0.802 (inactive) in test [4] and -0.231 (inactive) in test [6].

As for `CC(C)c1ccc(NN2C(C(O)c3ccccc3)C=CC3C(=O)N(c4ccccc4)C(=O)C32)cc1` (stereo not given), the composite z-score in [1] was 0.787; in [5], 2.88; in test [7] it was 0.142; in test [8], -0.621; in test [9], 1.11; in [10] it was 0.198. The z-score in [2] is 1.54 (inactive); in test [3], -0.0469 (inactive); in [4], 0.209 (inactive); in test [6] it was -0.213 (inactive).

With `CO[C@H]1O[C@H](CO)[C@@H](OC(=O)CCc2ccccc2)[C@@H]2OC(=O)[C@@H](Cc3ccc4ccccc4c3)C/C=C/C[C@H](Cc3ccc4ccccc4c3)C(=O)O[C@@H]12`, the composite z-score in test [1] was 0.505; in test [5], 0.784; in [7] it was -0.138; in test [8], -0.701; in test [9], -1.26; in test [10], -0.206. For the same compound, the z-score in [2] is -2.4 (inactive); in [3] it was -2.22 (inactive); in [4], 11.7 (active); in test [6] it was 0.149 (inactive).

For `C=CCNC(=O)[C@H]1[C@@H]2C(=O)O[C@@H](c3ccccc3)[C@@H](c3ccccc3)N2[C@@H](c2ccc(O)cc2)[C@]12C(=O)Nc1ccc(C#CCC(C(=O)OC)C(=O)OC)cc12`, the composite z-score is 0.526 in [1]; 1.13 in [5]; -0.0478 in test [7]; 0.614 in [8]; -0.112 in [9]; -0.102 in test [10]. For the same compound, the z-score in test [2] is 0.357 (inactive); in test [3] it was -0.213 (inactive); in test [4], -0.836 (inactive); in test [6], 1.44 (inactive).

Turning to `CC(C)(C)OC(=O)CC[C@]1(C(N)=O)N=C(c2ccc(OCCCO)cc2)O[C@H]1c1ccccc1N=[N+]=[N-]`, the composite z-score in test [1] was 0.138; in [5], 2.75; in test [7] it was 0.0598; in test [8], -0.165; in test [9] it was 0.206; in test [10], 0.141. Further, the z-score is 1.37 (inactive) in test [2], 0.138 (inactive) in test [3], 0.467 (inactive) in test [4] and 0.626 (inactive) in [6].

In the case of `COC(=O)[C@H](Cc1ccccc1)N1CC(C)(OC)O[C@@H](Cc2ccccc2)[C@H]1/C=C/C1CC1` (stereo not given in full), the composite z-score was 0.38 in test [1]; 0.638 in test [5]; -0.124 in [7]; -0.305 in test [8]; -0.68 in [9]; -0.15 in test [10]. The z-score in test [2] was 0.0394 (inactive); in test [3] it was -2.37 (inactive); in [4], -0.184 (inactive); in test [6], -0.0718 (inactive).

`C=CCNC(=O)[C@@H]1[C@H]2C(=O)O[C@H](c3ccccc3)[C@H](c3ccccc3)N2[C@H](c2ccc(O)cc2)[C@@]12C(=O)Nc1ccc(C#CC3=CCCCC3)cc12`: the composite z-score in [1] is 1.55; in [5] it was 2.93; in [7], -0.162; in test [8] it was 1.03; in test [9], 1.05; in [10], 0.392. Further, the z-score is 1.03 (inactive) in [2], 0.185 (inactive) in test [3], 1.74 (inactive) in test [4] and -0.43 (inactive) in test [6].

`COc1cc(CO)cc(I)c1O[C@H]1C=C(C(=O)NCCO)C[C@@H](N(CCN2CCOCC2)C(=O)C2CCCO2)[C@@H]1O` (stereo not given in full): the composite z-score in [1] is -0.15; in test [5], 0.206; in test [7], -0.172; in test [8], 0.34; in test [9] it was -0.204; in test [10] it was -0.0106. Further, the z-score in [2] is 0.383 (inactive); in test [3], -0.455 (inactive); in test [4], 0.0665 (inactive); in [6], 2.54 (inactive).

With `CCOC(=O)C[C@H]1[C@H](OC(=O)c2ccc(-c3ccccc3)cc2)[C@@H](NC(=O)c2ccc(-c3ccccc3)cc2)c2cc(OCCCO)ccc2N1C(=O)c1ccccc1`, the composite z-score in test [1] was 1.26; in [5], 1.69; in test [7], -0.275; in test [8], 0.253; in [9] it was 1.07; in test [10], -0.183. Moreover, the z-score was 0.495 (inactive) in test [2], 0.785 (inactive) in [3], 1.3 (inactive) in test [4] and -0.783 (inactive) in [6].

`COc1ccc([Si](C)(C)[C@@H]2[C@@H](CC(=O)N3Cc4ccccc4C[C@H]3CO)O[C@]3(C(=O)N(Cc4ccc(I)cc4)c4ccccc43)[C@H]2C)cc1`: the composite z-score in test [1] is 1.57; in [5], 0.603; in test [7], 0.0007; in test [8], 1.92; in [9] it was 1.1; in test [10], -0.0982. Further, the z-score in test [2] was 0.391 (inactive); in test [3], 0.956 (inactive); in [4] it was 2.07 (inactive); in test [6], 2.19 (inactive).

On to `CC[C@@H](O[Si](C#C[Si](C(C)C)(C(C)C)C(C)C)(C(C)C)C(C)C)c1cn([C@H](CO)Cc2ccccc2)nn1`, for which the composite z-score was 1.34 in test [1]; 1.51 in test [5]; -0.232 in [7]; 0.715 in [8]; 0.907 in [9]; -0.0584 in test [10]. Moreover, the z-score in [2] is 1.57 (inactive); in test [3], 1.22 (inactive); in test [4], 0.532 (inactive); in test [6], 0.598 (inactive).

`COCCCNC(=O)[C@@]1(Cc2ccccc2I)c2ccccc2C(=O)N(C2CCCCC2)[C@H]1c1ccc(CO)cc1`: the composite z-score in test [1] is 1.51; in test [5], 2.97; in [7], -0.106; in test [8], 0.556; in test [9], 0.337; in [10], -0.0512. The z-score was -1.83 (inactive) in test [2], -0.856 (inactive) in test [3], -1.11 (inactive) in test [4] and 0.0355 (inactive) in test [6].
